# From ChEMBL document CHEMBL3433997, “St. Jude Leishmania screening dataset” (2016)
# Target: Glucose transporter (Leishmania mexicana) (UniProt O61059)
# Test: ST_JUDE_LEISH: Cytotoxicity at 2uM final concentration against transgenic Leishmania Mexicana promastigotes LmGT2 that are glucose transport deficient and complemented with the L. Mexicana glucose transporter 2. Activity is measured by DNA content using SYBR green in vitro
# Assay type: functional
row,Structure (SMILES),inhibition [%]
1,Cc1ccc(-n2cc(CNCC3CCN(CCO)CC3)c(-c3ccc(F)cc3)n2)cc1,28.2
2,Cc1cccc(OCC2CCN(c3ncc(C(=O)NC4CC4)cc3Cl)CC2)c1,2.26
3,COC(=O)c1cccc(CNCc2cccc(-c3cccc(-c4nc5cc(C(F)(F)F)ccc5[nH]4)c3)c2)c1,-2.5
4,O=c1ccc2ccc(F)c3c2n1CC3CN1CCC(NCc2cccc(-c3cccs3)c2)CC1 (stereo not given),-6.19
5,COc1c(C2CCN(CCCCNC(=O)c3noc(-c4ccc(C#N)cc4)n3)CC2)ccc2c1CCCC2,2.85
6,Fc1cccc(Cn2ncc3cc(Nc4ncnc5sc(C#Cc6ncc[nH]6)cc45)ccc32)c1,-0.29
7,O=C(CNc1ccncc1)c1c[nH]c2ccccc12,0.74
8,CN1CCN(c2cccc(-c3nnc(-c4ccc(OCC(=O)NCc5cccc(C(F)(F)F)c5)c([N+](=O)[O-])c4)o3)c2)CC1,6.46
9,CC(=O)Nc1cccc(NC(=O)CSc2ccc(-c3nc4ccccc4[nH]3)cn2)c1,-0.27
10,O=C(Nc1ccccc1Cl)N(Cc1cc(Cl)cc(Cl)c1)CC(O)COc1ccc(Cl)c(F)c1 (stereo not given),-2.7
11,O=C(Nc1ccccc1)N(Cc1cccc(-c2ccc(CNCCc3ccccc3)cc2)c1)C1CCN(Cc2ccccc2)CC1,0.13
12,CCc1cc2c3c(N)nc(N)nc3ccc2n1CC,39.4
13,N#Cc1ccc(-c2ccc(C(=O)NCCCCN3CCC(c4cn(CCO)c5ccccc45)CC3)cc2)cc1,0.2
14,CCn1cnc2c(N3CCCC3=O)cc(C(=O)N[C@@H](Cc3ccccc3)[C@H](O)CNC3CCCCC3)cc21,2.63
15,COc1ccc(-c2nc(-c3ccc([N+](=O)[O-])cc3)no2)cc1OC,1.76
16,Cc1cccc2nc(-c3ccc(-c4cccc(NC(=O)Nc5cccc(C#N)c5)c4)cc3)[nH]c12,-1.23
17,O=C(/C=C/c1ccccc1O)NCCCCCN1CCC(c2c[nH]c3ccccc23)CC1,1.37
18,Cc1ccc(NC(=O)NCCCCCN2CCC(c3c[nH]c4ccccc34)CC2)cc1I,3.15
19,Cc1ccc(C(=O)N2CCc3cc4nccc(N5CCN6CCC[C@H]6C5)c4cc32)cc1,1.55
20,Cc1cccc2nc(C3CCN(CC4CCN(C(=O)/C=C/c5ccc(Cl)c(Cl)c5)CC4)CC3)[nH]c12,10.6

row,Structure (SMILES),inhibition [%]
1,CC(C)(C)c1ccc(NC(=O)c2cccc(CN3CCCN(Cc4cccc(C#N)c4)CC3)c2)cc1,0.63
2,CCC(C)OC(=O)C1=C(C)NC2=C(C(=O)CC(c3ccc(OC)c(OC)c3)C2)C1c1ccc(C)o1 (stereo not given),3.8
3,COc1cccc(OC)c1OCCCOc1c(C)nc(N)nc1N,0.4
4,Cc1nc(-c2nc(N3CCC(O)CC3)ncc2-c2ccsc2)sc1C,0.38
5,Cc1cc(Nc2cccc(C(F)(F)F)c2)nc2ccc(NC(=O)c3ccc(=O)[nH]c3)cc12,-0.59
6,Cc1onc(-c2ccccc2)c1-c1nc(NCCC(c2ccccc2)c2ccccc2)no1,6.9
7,NCC1CCCN1Cc1cccc(-c2ccc(-c3nc4cc(C(F)(F)F)ccc4[nH]3)cc2)c1 (stereo not given),-0.43
8,COc1cc(Nc2ccnc3cc(-c4nccs4)ccc23)ccc1OCCCc1nc2ccccc2[nH]1,4.89
9,c1ccc(CN2CCC(NCc3ccc(-c4ccc(CNC5CCCC5)cc4)cc3)CC2)cc1,0.48
10,Cn1c(=O)c2nc(-c3ccc(Cl)cc3)nnc2n(CCCC#N)c1=O,6.19
11,O=C(NCCCCCCNCc1ccc(-c2ccccc2)cc1)Nc1ccc(Cl)c(Cl)c1,2.28
12,CC(C)N(Cc1cnc2nc(N)nc(N)c2n1)c1ccc(Cl)c(Cl)c1,1.16
13,O=C(NC1CCN(Cc2ccc3c(c2)OCCO3)CC1)c1ccc(-c2cccc(Cl)c2)s1,6.98
14,Cc1cccc2nc(-c3cccc(-c4ccc(CNCc5cccc(N)c5)cc4)c3)[nH]c12,-2.56
15,CCCN(CCCCCCNCCc1ccc(Cl)cc1)CCc1ccc(O)c(O)c1,-4.57
16,COc1ccc(F)cc1-c1ccccc1CNC(=O)CN(C)S(=O)(=O)c1cc(C)cc(Cl)c1C,0.93
17,Cn1nccc1C(=O)NCCNCc1cccc(-c2csc(-c3nc4ccccc4[nH]3)c2)c1,7.22
18,O=C(/C=C/c1ccc2ccccc2c1)NCCCCCN1CCC(c2c[nH]c3ccccc23)CC1,0.03
19,O=C(NCCCCN1CCC(C(c2ccccc2)c2ccccc2)CC1)c1ccc(NC(=O)c2ccc(Cl)cc2)cc1,-1.74
20,CC(C)c1ccc(CN2CCC(NC(=O)c3ccc(-c4cccc(Cl)c4)s3)CC2)cc1,7.5
